From PubChem BioAssay AID588477 (NMMLSC, 2011)
Values without a mark were called inactive. Calls of active or inactive are those of the source.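 The calls were made as follows: active = valid curve fit with half-effect dose at most 10 µM and total binding change across doses of 30 points or more; inactive = the rest.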

Test system: Rho wt
Test: small GTPase nucleotide-binding inhibition, multiplex panel – biochemical, round 1 SAR, Mg buffer, multiplex flow cytometry, selectivity assay for Cdc42 probe extension project, SAR follow-up (AID 588477)
Conditions: GST-GTPase beads, Bodipy-GTP binding; series mostly up to 100 µM; percent response (remaining binding): at the top concentration

Structure (SMILES) | percent response (remaining binding) [%] | outcome
NS(=O)(=O)c1ccc(N2N=C(c3ccccc3)CC2c2ccccc2)cc1 (stereo not drawn) | 95.8 | 
O=C(C#Cc1ccccc1)c1cccc([N+](=O)[O-])c1 |  | inactive
COc1ccc(C2CC(c3ccccc3)=NN2c2ccc(S(N)(=O)=O)cc2)cc1 (stereo not drawn) | 92.8 | 
